Bioassay records from PubChem BioAssay.
Rows were chosen to be rich in hits. Some 3.6% of all compounds tested hit in one or more screens of this group.
Anthrax LF prot – anthrax lethal factor protease inhibition; inhibition, % at 10 µM; actives 0.12% (n = 360,000); P15917; multiplex microsphere protease cleavage assay, LF
Autofluor counter – counter-screen for toxin protease inhibitors: compound fluorescence | compound autofluorescence counterscreen, microsphere flow cytometry; hits give high values | fluorescence intensity (no concentration beside the values) | actives 3.1% (n = 360,000); in the data active = fluorescence intensity above about 16000; inconclusive = no clear call, values can overlap the other calls
BoNT-A LC inh2 – inhibitors of Botulinum neurotoxin A light chain protease; inhibition, % at 10 µM; actives 0.17% (n = 360,000); multiplex microsphere protease substrate cleavage, flow cytometry
BoNT F protease – BoNT F light chain protease inhibition; Multiplex microsphere protease cleavage assay, flow cytometry; inhibition, % at 10 µM; actives 0.22% (n = 360,000); in the data active = inhibition above about 35%, passing the limit was not always enough; inconclusive = no clear call, values can overlap the other calls
MazEF act – increases E. coli MazEF RNase cleavage of RNA; FAM/BHQ RNA-DNA oligo cleavage fluorescence, 5 h; activation, % at 20 µM; actives 0.32% (n = 350,000); in the data active = activation above about 50%
Each line names hits and unclear results; the compound was inactive in the other large screens. Rule as the data show it, unless noted: active = inhibition above about 30%; inconclusive = no clear call, values can overlap the other calls; inactive = below that.

O=C(NCc1ccco1)c1ccccc1Br	none
CSc1nc2ccc(S(=O)(=O)N(C)C)cc2s1	Autofluor counter 20777, BoNT-A LC inh2 inconclusive
COc1ccc(C2CC(=O)Oc3cc(C)c(Cl)c(C)c32)cc1 (configuration not stated)	none
O=C(Nc1cccn2ncnc12)c1ccccc1	Autofluor counter 21325
CCC(C)NC(=O)c1ccccc1NC(=O)CN(c1ccc(OC)cc1)S(C)(=O)=O (configuration not stated)	Autofluor counter 23469
Cc1cc2c(n1-c1ccc(C(N)=O)cc1)CC(C)(C)CC2=O	Autofluor counter 22230, BoNT-A LC inh2 inconclusive
CCOC(=O)CNC(=O)C1(c2ccccc2)CCCC1	Autofluor counter 16511
C[C@@H]1CN([C@H](C)CO)C(=O)CCCn2cc(nn2)CO[C@H]1CN(C)C(=O)Nc1cccc(Oc2ccccn2)c1	none
Cc1ccc(CNCC(O)(c2ccc(F)cc2)c2ccc(F)cc2)cc1	Autofluor counter 22638, BoNT-A LC inh2 inconclusive
COc1cccc(C(=O)N2CCN(S(C)(=O)=O)CC2)c1	Autofluor counter 23027
CCC1(CC)Cc2ccccc2-c2nc(NCCO)[nH]c(=O)c21	Autofluor counter 20997
Cc1oc(-c2ccccc2Cl)nc1CS(=O)CC(=O)N1CCN(c2ccccc2)CC1 (configuration not stated)	none
Cc1sc2nc(CN(Cc3ccccc3)C(=O)NC3CCCCC3)[nH]c(=O)c2c1C	BoNT F protease 38
Cc1ccc(-c2nn(-c3ccccc3)cc2C(=O)Nc2cccc(S(=O)(=O)NC3=NCCC3)c2)cc1	none
O=C(Nc1ccn(Cc2ccccc2F)n1)c1ccc(COc2cc(Cl)ccc2Cl)o1	none
CC(Sc1nc2ccccc2o1)C(=O)O (configuration not stated)	Autofluor counter 20941
N#CC1C(=O)c2ccccc2C1c1ccccc1 (configuration not stated)	none
COc1ccc(C2/C(=C(/O)c3ccccc3)C(=O)C(=O)N2c2ccccn2)cc1 (configuration not stated)	BoNT F protease inconclusive
COc1cc(/C=C2\SC(=S)N(NS(=O)(=O)c3ccccc3)C2=O)cc(OC)c1OC	none
C=CCn1cc(C(=O)NCc2ccco2)c(=O)c2cc(S(=O)(=O)N3CCCCCC3)ccc21	Autofluor counter 16902
O=C(c1ccccc1)N1CCCC(C(=O)N2CCCCC2)C1 (configuration not stated)	none
CC(=O)n1c2ccccc2c2ccccc21	none
COc1ccc(NC(=O)C2CCCN(c3c4c(nc5ncnn35)CCC4)C2)cc1 (configuration not stated)	Autofluor counter 23021
COc1ccc(-n2c(O)c(C(C)=NCCN3CCNCC3)c(=O)[nH]c2=O)cc1	Autofluor counter 22171
Fc1ccc2nc3c(nc2c1)CCCC3	none
CC(C)(C)NC(=O)CSc1nc(-c2ccccc2)c(-c2ccccc2)[nH]1	Autofluor counter 23364
O=C(COc1ccc(Br)cc1)Nc1ccc(-c2nnc(-c3ccco3)o2)cc1	Autofluor counter 21839
CCN(CC)CCNC(=O)NC1CCCCC1	Autofluor counter 22854, BoNT-A LC inh2 inconclusive
Cc1ccccc1SCC(=O)NC1CCOC1=O (configuration not stated)	Autofluor counter 22927
O=C(COC(=O)Cc1c(F)cccc1Cl)NCc1ccc2c(c1)OCO2	none
CCCCCCOc1ccc(C(=O)n2cnc(N)n2)cc1	Autofluor counter 21741
COc1ccc(/C=C2\SC(=S)N(CC(=O)NC3C=CS(=O)(=O)C3)C2=O)cc1 (configuration not stated)	none
Cc1ccc(C)c(S(=O)(=O)N2CCN(CC(=O)Nc3ccc4c(c3)OCCO4)CC2)c1	Autofluor counter 24103
Cc1cc(C)n(CC(O)COCc2ccccc2)n1 (configuration not stated)	Autofluor counter 20483, BoNT-A LC inh2 inconclusive
O=C(CC(O)(CC(=O)OCc1ccccc1)C(=O)OCc1ccccc1)OCc1ccccc1	none
Cc1cc(OCCSc2nnc(-c3cccs3)n2C)ccc1Cl	none
N#Cc1ccccc1OCC(=O)Nc1nnc(C2CC2)s1	none
CC(=NCCC1=CCCCC1)c1c(O)n(C)c(=O)n(C)c1=O	Autofluor counter 23048
CCc1nc2ccc(C(=O)NCCc3c[nH]c4ccccc34)cn2c1N(C)CCCc1ccccc1	none (no result: MazEF act)
CN1/C(=C/C(=O)c2cccs2)Sc2ccccc21	Autofluor counter 20294 (no result: MazEF act)
CSc1nc2nccc(/C=C\c3ccccc3)n2n1	Autofluor counter 21761, BoNT-A LC inh2 inconclusive
CC1=C(C(=O)N(C(C)C)C(C)C)CC(CC(=O)NC(c2ccccc2)c2ccccc2)C(=O)N1CCC1=CCCCC1 (configuration not stated)	none (no result: MazEF act)
CS(=O)(=O)N(CC(=O)Nc1ccccc1C(=O)NCc1ccco1)c1ccc2c(c1)OCCO2	Autofluor counter 23961
Cc1ccc(S(=O)(=O)C(CCC(=O)N2CCOCC2)S(=O)(=O)c2ccc(C)cc2)cc1	Autofluor counter 16223
Cc1ccc(S(=O)(=O)Cc2ccc(C(=O)N3CCC4(CC3)OCCO4)o2)cc1	Autofluor counter 20005
COc1cccc(OC)c1-c1nn2c(-c3ccco3)nnc2s1	Autofluor counter 20967
COc1ccc(CCN(C)S(=O)(=O)c2cn(C)c(=O)n(C)c2=O)cc1OC	none
CCn1c(SCC(=O)N2CCCCC2C)nnc1-c1ccco1 (configuration not stated)	none
COc1ccc(C)cc1NC(=O)CN(C)S(=O)(=O)c1cccs1	none
CCCCN1C(=O)NC(c2ccc(OC)cc2)C(C(=O)OCc2ccccc2)=C1C (configuration not stated)	none
CC1CCN(C(=O)CSc2nc3c(c(=O)n2C)SC(C)C3)CC1 (configuration not stated)	none
C=CCN1C(=O)/C(=C/c2ccc(Br)s2)C(=O)NC1=S	MazEF act 72 (no result: Anthrax LF prot, Autofluor counter, BoNT-A LC inh2, BoNT F protease)
Cc1ccc(C(=O)OCC(=O)NC2CCCc3ccccc32)o1 (configuration not stated)	none
COc1ccc(OC)c(-c2cc(C(=O)Nc3c(C)nn(Cc4ccccc4Cl)c3C)no2)c1	none
Cc1ccc(C2CN(C)C3(C(=O)Nc4ccccc43)C23COc2ccccc2C3=O)cc1 (configuration not stated)	none
CN(C)S(=O)(=O)Nc1ccc(C(=O)O)cc1	Autofluor counter 21783
COc1ccc(OCC(=O)Nc2cccc(-c3nc4ccccc4[nH]3)c2)cc1	Autofluor counter 24148, BoNT-A LC inh2 inconclusive
O=C(Nc1ccc2c(c1)C(=O)N(CC1CCCO1)C2=O)c1ccc(Cl)c(Cl)c1 (configuration not stated)	Autofluor counter 22241, BoNT-A LC inh2 inconclusive
O=c1ncn(-c2ccc(F)cc2)c2ncccc12	Autofluor counter 20412, BoNT-A LC inh2 inconclusive
CCc1ccccc1NC(=O)c1cnccn1	Autofluor counter 21346
Cc1cc(=O)oc2cc(OCC3CC(c4ccc(Br)cc4)=NO3)ccc12 (configuration not stated)	Autofluor counter 19620
Cc1ccnc(N2CCC(C(=O)Nc3nnc(C)s3)CC2)n1	Autofluor counter inconclusive
Cc1cccc(OCCCC(=O)NCc2ccco2)c1	Autofluor counter 17050, BoNT-A LC inh2 inconclusive
CCOc1ccccc1-n1c(CN2CCN(C(=O)c3ccco3)CC2)nc2ccccc2c1=O	Autofluor counter 23399
CCC(NC(=O)c1cccc(Cn2cc([N+](=O)[O-])cn2)c1)c1ccc(C(C)C)cc1 (configuration not stated)	none
